Where “and” joins values, the source holds several entries; their conditions need not be identical. Identical values can stand only once. The whole screen tested about 5,500 compounds, of which about 2,000 (36%) were called active. Not shown: some 18% with an inconclusive outcome. No stated cut-off is given here; in the data, active means normalized growth mostly below about 0.91 (no sharp cut-off); inconclusive means no clear call, values can overlap the other calls; inactive means mostly above about 0.92. The list shows a part of the results.
Assay: chemical genetic growth profiling, strain panel (AID 1159580);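 further: tested at 20 µM; growth read once vehicle control cultures reached saturation at 30 °C; 1 = growth at the plate median or of vehicle wells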
Conditions: S. cerevisiae deletion strains, growth OD

Measured: normalized growth

NCC(O)c1ccc(O)cc1 (stereo not given)
inactive: locus YAL013W, strain DEP1, stronger effect = lower value 0.996 and 1.01 | locus YAL021C, strain ccr4, stronger effect = lower value 1.01 | locus YAL026C, strain drs2, stronger effect = lower value 1.01 | locus YAL030W, strain snc1, stronger effect = lower value 0.997 | locus YAL040C, strain CLN3, stronger effect = lower value 1 | locus YBL061C, strain skt5, stronger effect = lower value 1.01 | locus YBR009C, strain hhf1, stronger effect = lower value 0.995 | locus YBR021W, strain FUR4, stronger effect = lower value 0.987 | locus YBR023C, strain chs3, stronger effect = lower value 0.998 | locus YBR171W, strain sec66, stronger effect = lower value 0.995 | locus YBR229C, strain ROT2, stronger effect = lower value 0.977 | locus YBR231C, strain swc5, stronger effect = lower value 1.02 | locus YBR279W, strain paf1, stronger effect = lower value 1.02 | locus YCL011C, strain gbp2, stronger effect = lower value 1.03 | locus YCL016C, strain dcc1, stronger effect = lower value 1.03 | locus YCL029C, strain bik1, stronger effect = lower value 0.966 | locus YCL061C, strain MRC1 (second series), stronger effect = lower value 1.01 | locus YCL069W, strain vba3, stronger effect = lower value 1 | locus YCR088W, strain abp1, stronger effect = lower value 0.993 | locus YDL005C, strain med2, stronger effect = lower value 0.998 | locus YDL035C, strain GPR1, stronger effect = lower value 1.01 | locus YDL040C, strain nat1, stronger effect = lower value 0.999 | locus YDL074C, strain BRE1, stronger effect = lower value 1 | locus YDL101C, strain DUN1, stronger effect = lower value 0.987 | locus YDL134C, strain PPH21, stronger effect = lower value 0.996 | locus YDL185W, strain tfp1, stronger effect = lower value 0.977 | locus YDL192W, strain arf1, stronger effect = lower value 0.984 | locus YDR001C, strain nth1, stronger effect = lower value 1.01 | locus YDR069C, strain doa4, stronger effect = lower value 0.996 | locus YDR101C, strain arx1, stronger effect = lower value 0.987 | locus YDR137W, strain rgp1, stronger effect = lower value 1.02 | locus YDR150W, strain NUM1, stronger effect = lower value 1.01 and 1 | locus YDR159W, strain sac3, stronger effect = lower value 0.963 | locus YDR162C, strain NBP2, stronger effect = lower value 0.999 | locus YDR195W, strain ref2 0.947 | locus YDR297W, strain sur2, stronger effect = lower value 1.02 | locus YDR318W, strain mcm21, stronger effect = lower value 0.963 | locus YDR334W, strain swr1, stronger effect = lower value 1 | locus YDR335W, strain msn5, stronger effect = lower value 1.01 | locus YDR363W, strain ESC2, stronger effect = lower value 1 | locus YDR388W, stronger effect = lower value 0.97 | locus YDR392W, strain spt3, stronger effect = lower value 0.995 | locus YDR502C, strain sam2, stronger effect = lower value 0.988 | locus YEL003W, strain gim4, stronger effect = lower value 1.01 | locus YEL037C, strain rad23, stronger effect = lower value 1.01 | locus YEL061C, strain CIN8 (second series), stronger effect = lower value 0.999 | locus YEL061C, strain CIN8, stronger effect = lower value 1 | locus YER002W, strain NOP16, stronger effect = lower value 1 | locus YER015W, strain faa2, stronger effect = lower value 1.01 | locus YER016W, strain bim1, stronger effect = lower value 0.999 | locus YER110C, stronger effect = lower value 0.976 | locus YER111C, strain swi4, stronger effect = lower value 1.01 | locus YER155C, strain BEM2 (second series), stronger effect = lower value 0.977 | locus YER155C, strain BEM2, stronger effect = lower value 0.99 | locus YER167W, strain BCK2, stronger effect = lower value 0.992 | locus YFR010W, strain ubp6, stronger effect = lower value 0.998 | locus YGL078C, strain dbp3, stronger effect = lower value 0.988 | locus YGL086W, strain mad1, stronger effect = lower value 0.993 | locus YGL167C, strain pmr1, stronger effect = lower value 0.997 | locus YGL173C, strain kem1, stronger effect = lower value 1.01 | locus YGL227W, strain vid30, stronger effect = lower value 0.995 | locus YGL240W, strain doc1, stronger effect = lower value 0.985 | locus YGL248W, strain PDE1, stronger effect = lower value 0.989 | locus YGL253W, strain hxk2, stronger effect = lower value 1.03 | locus YGR078C, strain PAC10, stronger effect = lower value 0.989 and 1.03 | locus YGR135W, strain pre9, stronger effect = lower value 0.984 | locus YGR229C, strain SMI1, stronger effect = lower value 1 and 1.01 | locus YGR252W, strain gcn5, stronger effect = lower value 1.03 | locus YHR013C, strain ard1, stronger effect = lower value 0.978 | locus YHR027C, strain rpn1, stronger effect = lower value 1.01 | locus YHR030C, strain SLT2, stronger effect = lower value 0.983 and 0.979 | locus YHR079C, strain IRE1 (second series), stronger effect = lower value 0.975 | locus YHR079C, strain IRE1, stronger effect = lower value 0.982 | locus YHR094C, strain hxt1, stronger effect = lower value 0.986 | locus YHR129C, strain ARP1, stronger effect = lower value 0.994 | locus YHR142W, strain chs7, stronger effect = lower value 1.02 | locus YHR200W, strain rpn10, stronger effect = lower value 0.98 | locus YIL066C, strain RNR3, stronger effect = lower value 0.998 | locus YIL073C, strain SPO22, stronger effect = lower value 0.986 | locus YIL125W, strain kgd1, stronger effect = lower value 0.982 | locus YIR030C, strain dcg1, stronger effect = lower value 0.983 | locus YJL092W, strain hpr5, stronger effect = lower value 1.01 | locus YJL095W, strain BCK1 (second series), stronger effect = lower value 1.01 | locus YJL095W, strain BCK1, stronger effect = lower value 0.962 and 1 | locus YJL115W, strain asf1, stronger effect = lower value 1.01 | locus YJL129C, strain trk1, stronger effect = lower value 1.01 | locus YJL134W, strain LCB3, stronger effect = lower value 0.995 | locus YJL154C, strain vps35, stronger effect = lower value 0.99 | locus YJL164C, strain tpk1, stronger effect = lower value 0.994 | locus YJL166W, strain qcr8, stronger effect = lower value 0.999 | locus YJL168C, strain set2, stronger effect = lower value 0.976 | locus YJL187C, strain SWE1 (second series), stronger effect = lower value 0.988 | locus YJR043C, strain POL32, stronger effect = lower value 0.994 | locus YJR066W, strain TOR1, stronger effect = lower value 0.919 | locus YJR075W, strain HOC1, stronger effect = lower value 0.993

Reference: PubChem BioAssay AID1159580 (chemical genetic matrix, 2015)
